# Source: PubChem (National Center for Advancing Translational Sciences (NCATS))
# Pf growth 96h = P. falciparum growth inhibition at 96 hours | P. falciparum luciferase reporter growth, 96 h | Potency, µM (top dose mostly 28.7 µM), for the others: at the highest dose activity change, negative = inhibition, actives largely listed as inhibitors | 6.9% of 320,000 active; note: % is set by controls: 0 for no effect and ±100 for the full control effect
#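 Two-generation exposure (96 h) targets delayed-death phenotype. Reporter parasites carrying integrated firefly luciferase, in red cells at 2% hematocrit and 0.05% parasitemia final, kept at 37 C, 5% CO2; luminescence loss indicates inhibition.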
# AMA1 RON2 block = inhibitors of Plasmodium falciparum AMA1-RON2 interaction; AID 720542; AlphaScreen AMA1-biotinylated RON2 peptide binding; 0.2% of 360,000 active; Potency, µM (highest dose often 58.2 µM), inactives show at the top dose activity change, negative = inhibition, usual class: inhibitors;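 note: 0% = vehicle wells and -100% = peptide control; nearly all actives have a fitted effect of over 45% in size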
#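 AMA1 (3D7) with his tag at 25 nM final met compounds first, then biotinylated RON2 peptide at 25 nM; detection used donor plus acceptor beads, 10 µg/mL apiece, read by AlphaScreen after 30 min at room temperature.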
# Pf growth 48h = P. falciparum growth inhibition at 48 hours (one generation) | 5.9% of 310,000 active | AID 504832 | Potency, µM (top dose mostly 28.7 µM), for the others: top-dose activity change, negative = inhibition, usual class: inhibitors | P. falciparum luciferase growth in erythrocytes, 48 h; note: % is set by controls: 0 for no effect and ±100 for the full control effect
#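 A one-generation exposure of luciferase-tagged malaria parasites in RPMI 1640/Albumax erythrocyte culture, 37 C and 5% CO2. Inhibition is inferred from decreased luminescence after adding detection reagent.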
# SARS PLP yeast = SARS-CoV PLP inhibition in yeast. Potency, µM (highest dose often 32.9 µM), without a hit: at the top dose activity, positive = growth rescue, most hits filed as activators. S. cerevisiae expressing SARS-CoV PLpro, growth rescue. 0.19% of 330,000 active; calls by dose curve; note: 0% is about no effect; nearly all actives have a fitted effect of over 55% in size
# * hit, by the source's call; ? = inconclusive; . = not tested or not shown; [ ] = remark or other dose. Rows were chosen to be rich in hits. Some 9.4% of all compounds tested hit in one or more screens of this group. Unless noted, calls come from the whole dose curve; as a rule, active = well fitted curve in the direction sought with a large enough effect; inconclusive = small, poorly fitted or top-dose-only effect, or another doubt; inactive = no such curve, though single readings can be large; an effect the other way counts as inactive or inconclusive. Potency is the fitted concentration of half-maximal effect.
SMILES,Pf growth 96h,AMA1 RON2 block,Pf growth 48h,SARS PLP yeast
O=C(Nc1cccc(NC(=O)c2cccnc2)c1)c1cccnc1,72%,6%,8%,1%
OCC1(CCOc2ccccc2)CCN(Cc2cc(Cl)ccc2O)CC1,?,-15%,26%,3%
CC1CCN(Cc2nnnn2CCCC(=O)NC(c2ccccn2)C(F)(F)F)CC1 (centres undefined),21%,14%,-20%,-1%
COc1ccc(C(=O)Cn2c(=O)c(CCC(=O)O)nn3c4ccccc4nc23)cc1OC,-35%,0%,-11%,-1%
O=C(Nn1c(SCc2ccccc2F)nc2ccsc2c1=O)c1ccccc1,6.6µM*,-9%,7%,-19%
CCOC(=O)c1ccc(Nc2ncccc2[N+](=O)[O-])cc1,0.59µM*,?,253%,-1%
Cc1cc(NC(=O)CCC(=O)N(c2ccccc2)C(C(=O)NC2CCCC2)c2cccs2)no1 (centres undefined),.,-17%,?,5%
CC(=O)c1ccc2c(c1)Cc1cc(C(C)=O)ccc1-2,5.2µM*,-1%,271%,10%
O=C(COC(=O)CCNS(=O)(=O)c1ccc(Cl)cc1)NCc1ccco1,2.1µM*,-5%,12%,6%
COc1ccccc1NS(=O)(=O)c1cc(NC(=O)c2ccco2)ccc1N1CCOCC1,10µM*,-4%,?,0%
CCn1c(COc2c(C)cccc2C)nnc1SCC(=O)N1CCN(c2ccccc2)CC1,?,31%,?,2%
CN1CCN(c2nc(-c3ccc(Cl)c(Cl)c3)nc3ccccc23)CC1,?,.,-25%,0%
Cc1ccc(C(=O)Nc2cccnc2)cc1Cl,10µM*,-6%,56%,-12%
COc1ccc(CCNC(=O)/C=C/c2cc(OC)c(OC)c(OC)c2)cc1OC,?,-7%,-15%,2%
CCOC(=O)c1cc(CC)sc1NC(=O)c1ccc2c(c1)OCCO2,.,14%,1%,0%
O=C(Cc1ccccc1)NCc1cccnc1,4%,-1%,39%,0%
O=C1OC(OC(=O)c2cccnc2Nc2cccc(C(F)(F)F)c2)c2ccccc21 (centres undefined),-15%,.,-7%,.
Cc1ccc(O)c(NC(=O)CCC2CCCCC2)c1,13µM*,1%,?,-7%
Cc1cc(-c2ccccc2)nc(N/N=C/c2ccc(O)cc2)n1,?,79%,?,-2%
COc1ccc2c3c1OC1C(O)C=CC4C(C2)[N+](C)(C)CCC341 (centres undefined),6%,-7%,2%[0.00184 µM],-1%
CCN1CCN(C(=O)C2=CC(c3ccc(OC)cc3)=NS(=O)(=O)N2C)CC1,?,0%,19%,0%
COC(=O)C1=C(c2cccc3c2S(=O)(=O)c2ccccc2-3)C[C@@H]2CC[C@H]1N2C(=O)N1CCc2cc(OC)c(OC)cc2C1,?,-9%,3.7µM*,1%
Cc1cccn2c(=O)c(/C=C(\C#N)C(N)=O)c(N3CCN(Cc4ccc5c(c4)OCO5)CC3)nc12,10µM*,-25%,9.3µM*,9%
OCC1(CCOc2ccccc2)CCN(Cc2ccncc2)CC1,?,1%,?,7%
Oc1c(Br)cc2oc3c(c2c1CNCc1ccccc1)CCCC3,0.29µM*,41%,.,0%
SMILES,Pf growth 96h,AMA1 RON2 block,Pf growth 48h,SARS PLP yeast
CCOC(=O)C1(CCOc2ccccc2)CCN(Cc2ccc3c(c2)OCCO3)CC1,4%,-5%,?,0%
COC(=O)Cn1c(=N)n(CCN2CCCCC2)c2ccccc21,12%,3%,9%,-1%
CCOc1ccc(-c2nc(N)ncc2Oc2ccccc2Br)c(O)c1,3.3µM*,-6%,.,-2%
O=C(CSc1ccccc1)NCCCc1ccccc1,15µM*,7%,6%,0%
O=C(Nc1nc(-c2ccccn2)cs1)Nc1ccc(F)cc1F,1.7µM*,88%,1.5µM*,-15%
COc1ccc(Cl)cc1C(=O)C1CCCN(Cc2cnc(N3CCOCC3)s2)C1 (centres undefined),10µM*,-15%,?,0%
CC1=C(C(=O)N(C)C)CC(CC(=O)NC2CC2)C(=O)N1Cc1ccc(C(C)(C)C)cc1 (centres undefined),.,45%,.,.
COc1ccc(C2=NN3C(C2)c2ccccc2OC32C(=O)N(C)c3ccccc32)cc1 (centres undefined),-4%,29%,?,-13%
C=C(C)CSc1nnc([C@H](CCSC)NC(=O)OC(C)(C)C)o1,10µM*,0%,.,-3%
Cc1n[nH]c(C)c1S(=O)(=O)N1CCc2ccccc2C1,10µM*,-11%,-19%,12%
Cc1cnc(C(=O)OCC(=O)N=c2sccn2Cc2ccccc2Cl)cn1,23%,-16%,?,-1%
CCOC(=O)C1=C(CNCCc2ccc(Cl)cc2)NC(=O)NC1c1cccc([N+](=O)[O-])c1 (centres undefined),17%,-1%,?,-1%
COc1ccc(CNC(=O)CCN2C(=O)c3ccccc3S2(=O)=O)cc1,51%,2%,10%,-3%
Cc1ccccc1NC(=S)NC(C)CCc1ccccc1 (centres undefined),13µM*,-7%,?,-9%
CCOC(=O)c1c(NC(C)=O)sc2c(O)c(CN3CCN(CC)CC3)ccc12,-17%,16%,10µM*,-4%
COC(=O)[C@H](CCSC)NC(=O)[C@@H](Cc1cnc[nH]1)NC(=O)OCc1ccccc1,7%,68%,4%[0.00184 µM],0%
COc1ccc(Nc2nc(C)c3ccccc3n2)cc1,3.7µM*,-11%,115%,-4%
O=C1c2ccccc2C(=O)N1CC1CO1 (centres undefined),.,17%,.,.
COc1ccccc1-c1nc(C(=O)NCC2CCCO2)cc2c1[nH]c1ccccc12 (centres undefined),8.3µM*,1%,9.3µM*,-20%
COc1cccc(-c2cc(C(=O)N3CCN(S(=O)(=O)c4ccc(Br)cc4)CC3)[nH]n2)c1,13µM*,6%,-17%,0%
COc1ccccc1-c1ccc(SCc2cccc(C)c2)nn1,12µM*,15%,10µM*,-3%
CCC(=O)N(Cc1ccco1)c1nc(-c2ccccc2)cs1,?,-15%,-16%,-4%
CCN(CC)S(=O)(=O)c1ccc(N2CCOCC2)c(NC(=O)COc2ccc(OC)cc2)c1,?,-8%,?,-19%
COc1ccc(C(CC(=O)N2CCCC2)c2c(OC)cc(OC)c3ccc(=O)oc23)cc1 (centres undefined),?,11%,?,1%
Cc1oc(-c2cccc(Cl)c2)nc1CN(C)C1CCOC1 (centres undefined),-3%,5%,-17%,-2%
CCN(C(=O)c1ccc(N2CC3CC(C2)c2cccc(=O)n2C3)c(NC(=O)c2ccncc2)c1)c1cccc(C)c1 (centres undefined),0%,14%,?,3%
CCN(CC)c1ccc(S(=O)(=O)N2CCOCC2)cc1NC(=O)CN1CCc2ccccc2C1,?,1%,10µM*,0%
N=C1S/C(=C\c2ccc(-c3cccc(Cl)c3)o2)C(=O)N1c1nccs1,?,71%,4.7µM*,-13%
N/C(=N\OC(=O)c1ccc2ccccc2c1)c1ccc(Br)cc1,293%,-6%[2.32 µM],13µM*,10%
